From the supplement of paper PMC8728848
Only a selection was taken, and the strongest signals are over-represented in it overall.

Legend:
Experiment in all cases: glycan array binding signal (z-score within array); higher = stronger binding
Details in all cases: glycan notation: IUPAC condensed, linker removed
[1] = target: Fuc(a1-2)Gal(b1-3)GlcNAc(b1-3)[Neu5Ac(a2-6)Gal(b1-4)GlcNAc(b1-6)]Gal(b1-4)Glc
How it was run: (§1)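 Negative Z-scores can be read as non-binding. The Z-score is calculated within each array and then averaged across arrays of one protein sequence at different concentrations or buffers and across linkers. Arrays, 3228 in all, were curated from the Consortium for Functional Glycomics database and kept only where the protein sequence was available.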

[2] = target: Fuc(a1-2)Gal(b1-3)[Fuc(a1-4)]GlcNAc(b1-2)Man(a1-3)[Fuc(a1-2)Gal(b1-3)[Fuc(a1-4)]GlcNAc(b1-2)Man(a1-6)]Man(b1-4)GlcNAc(b1-4)[Fuc(a1-6)]GlcNAc(b1-4)[Fuc(a1-6)]GlcNAc
How it was run: as §1

[3] = target: Fuc(a1-2)Gal(b1-4)Glc
How it was run: as §1

[4] = target: Fuc(a1-2)Gal(b1-4)Glc6S
How it was run: as §1

[5] = target: Fuc(a1-2)Gal(b1-4)GlcNAc
How it was run: as §1

[6] = target: Fuc(a1-2)Gal(b1-4)GlcNAc(b1-3)[Fuc(a1-2)Gal(b1-4)GlcNAc(b1-6)]GalNAc
How it was run: as §1

[7] = target: Fuc(a1-2)Gal(b1-4)GlcNAc(b1-6)GalNAc
How it was run: as §1

[8] = target: Fuc(a1-2)Gal(b1-4)GlcNAc6S
How it was run: as §1

[9] = target: Fuc(a1-2)Gal(b1-4)[Fuc(a1-3)]GlcNAc(b1-2)Man(a1-3)[Fuc(a1-2)Gal(b1-4)[Fuc(a1-3)]GlcNAc(b1-2)Man(a1-6)]Man(b1-4)GlcNAc(b1-4)[Fuc(a1-6)]GlcNAc
How it was run: as §1

[10] = target: Fuc(a1-2)Gal6S(b1-3)GlcNAc
How it was run: as §1

[11] = target: Fuc(a1-2)Gal6S(b1-4)Glc
How it was run: as §1

[12] = target: Fuc(a1-2)Gal6S(b1-4)Glc6S
How it was run: as §1

[13] = target: Fuc(a1-2)[Gal(a1-3)]Gal
How it was run: as §1

[14] = target: Fuc(a1-2)[Gal(a1-3)]Gal(b1-4)GlcNAc(b1-2)Man(a1-3)[Fuc(a1-2)[Gal(a1-3)]Gal(b1-4)GlcNAc(b1-2)Man(a1-6)]Man(b1-4)GlcNAc(b1-4)GlcNAc
How it was run: as §1

[15] = target: Fuc(a1-2)[Gal(a1-3)]Gal(b1-4)[Fuc(a1-3)]GlcNAc(b1-3)GalNAc
How it was run: as §1

[16] = target: Fuc(a1-2)[Gal(a1-4)]Gal(b1-4)GalNAc
How it was run: as §1

[17] = target: Fuc(a1-2)[Gal(a1-4)]Gal(b1-4)GlcNAc
How it was run: as §1

[18] = target: Fuc(a1-2)[GalNAc(a1-4)]Gal(b1-4)GlcNAc
How it was run: as §1

[19] = target: Fuc(a1-3)[Gal(b1-4)]GlcNAc(b1-6)[Gal(b1-3)GlcNAc(b1-3)]Gal(b1-4)Glc
How it was run: as §1

[20] = target: Fuc(a1-3)[GalNAc(b1-4)]GlcNAc6S
How it was run: as §1

[21] = target: Gal(a1-3)Gal(b1-4)GlcNAc(b1-2)Man(a1-3)[Gal(a1-3)Gal(b1-4)GlcNAc(b1-2)Man(a1-6)]Man(b1-4)GlcNAc(b1-4)GlcNAc
How it was run: as §1

[22] = target: Gal(a1-4)Gal(b1-4)GlcNAc(b1-2)Man(a1-3)[Gal(a1-4)Gal(b1-4)GlcNAc(b1-2)Man(a1-6)]Man(b1-4)GlcNAc(b1-4)GlcNAc
How it was run: as §1

[23] = target: Gal(a1-4)GlcNAc
How it was run: as §1

[24] = target: Gal(b1-3)GalNAc(b1-4)[Neu5Ac(a2-3)]Gal(b1-4)Glc
How it was run: as §1

[25] = target: Gal(b1-3)GlcNAc(a1-6)Gal(b1-4)GlcNAc
How it was run: as §1

[26] = target: Gal(b1-3)GlcNAc(b1-2)Man(a1-3)[Gal(b1-3)GlcNAc(b1-2)Man(a1-6)]Man(b1-4)GlcNAc(b1-4)GlcNAc
How it was run: as §1

[27] = target: Gal(b1-3)GlcNAc(b1-2)Man(a1-3)[Gal(b1-3)GlcNAc(b1-2)Man(a1-6)]Man(b1-4)GlcNAc(b1-4)[Fuc(a1-6)]GlcNAc
How it was run: as §1

[28] = target: Gal(b1-3)[Fuc(a1-4)]GlcNAc(b1-6)GalNAc
How it was run: as §1

[29] = target: Gal(b1-3)[Neu5Ac(a2-6)]GlcNAc(a1-4)Gal(b1-4)Glc
How it was run: as §1

[30] = target: Gal(b1-3)[Neu5Ac(a2-6)]GlcNAc(b1-4)Gal(b1-4)Glc
How it was run: as §1

[31] = target: Gal(b1-4)GlcNAc(b1-2)Man(a1-6)[GlcNAc(b1-2)Man(a1-3)]Man(b1-4)GlcNAc(b1-4)GlcNAc
How it was run: as §1

[32] = target: Gal3S(b1-4)[Fuc(a1-3)]GlcNAc6S
How it was run: as §1

[33] = target: Gal6S(b1-4)Glc6S
How it was run: as §1

[34] = target: GalNAc(a1-3)GalNAc(a1-3)Gal(a1-4)Gal(b1-4)GlcNAc
How it was run: as §1

[35] = target: GalNAc(b1-3)Gal(a1-6)Gal(b1-4)Glc
How it was run: as §1

[36] = target: Glc(a1-6)Glc(a1-6)Glc
How it was run: as §1

[37] = target: GlcNAc(b1-2)Gal(b1-3)GalNAc
How it was run: as §1

[38] = target: GlcNAc(b1-3)Gal(b1-4)GlcNAc(b1-2)Man(a1-3)[GlcNAc(b1-3)Gal(b1-4)GlcNAc(b1-2)Man(a1-6)]Man(b1-4)GlcNAc(b1-4)GlcNAc
How it was run: as §1

[39] = target: GlcNAc(b1-3)[GlcNAc(b1-6)]Gal(b1-4)GlcNAc
How it was run: as §1

[40] = target: GlcNAc(b1-3)[GlcNAc(b1-6)]GalNAc
How it was run: as §1

[41] = target: Kdn(a2-3)Gal(b1-3)GlcNAc
How it was run: as §1

[42] = target: Man(a1-2)Man(a1-2)Man(a1-3)[Man(a1-2)Man(a1-3)[Man(a1-2)Man(a1-6)]Man(a1-6)]Man(b1-4)GlcNAc(b1-4)GlcNAc
How it was run: as §1

[43] = target: Man(a1-2)Man(a1-3)[Man(a1-2)Man(a1-6)]Man(a1-6)[Man(a1-2)Man(a1-2)Man(a1-3)]Man
How it was run: as §1

[44] = target: Man(a1-3)[Man(a1-6)]Man(a1-6)[Man(a1-3)]Man
How it was run: as §1

[45] = target: Neu5Ac(a2-3)Gal(b1-3)GlcNAc(b1-3)Gal(b1-4)GlcNAc
How it was run: as §1

[46] = target: Neu5Ac(a2-3)Gal(b1-3)[Neu5Ac(a2-3)Gal(b1-4)]GlcNAc
How it was run: as §1

[47] = target: Neu5Ac(a2-3)Gal(b1-4)GlcNAc(b1-2)Man(a1-3)[Neu5Ac(a2-6)Gal(b1-4)GlcNAc(b1-2)Man(a1-6)]Man(b1-4)GlcNAc(b1-4)GlcNAc
How it was run: as §1

[48] = target: Neu5Ac(a2-3)Gal(b1-4)GlcNAc(b1-3)GalNAc
How it was run: as §1

[49] = target: Neu5Ac(a2-3)Gal(b1-4)GlcNAc(b1-6)GalNAc
How it was run: as §1

[50] = target: Neu5Ac(a2-6)Gal(b1-4)GlcNAc(b1-2)Man(a1-3)Man(b1-4)GlcNAc(b1-4)GlcNAc
How it was run: as §1

[51] = target: Neu5Ac(a2-6)Gal(b1-4)GlcNAc(b1-2)Man(a1-3)[Man(a1-6)]Man(b1-4)GlcNAc(b1-4)GlcNAc
How it was run: as §1

[52] = target: Neu5Ac(a2-6)Gal(b1-4)GlcNAc(b1-3)Gal(b1-4)GlcNAc(b1-6)[Gal(b1-3)]GalNAc
How it was run: as §1

[53] = target: Neu5Ac(a2-6)Gal(b1-4)GlcNAc(b1-3)GalNAc
How it was run: as §1

[54] = target: Neu5Ac(a2-8)Neu5Ac(a2-3)[GalNAc(b1-4)]Gal(b1-4)Glc
How it was run: as §1

[55] = target: Neu5Ac9Ac(a2-6)Gal(b1-4)GlcNAc
How it was run: as §1

[56] = target: Neu5Gc(a2-8)Neu5Gc(a2-3)Gal(b1-4)GlcNAc
How it was run: as §1

[57] = target: Neu5Gc(b2-6)Gal(b1-4)GlcNAc
How it was run: as §1

B1: UEA-I (Ulex europaeus), P22972 (protein)
chain: SDDLSFKFKNFSQNGKDLSFQGDASVIETGVLQLNKVGNNLPDETGGIARYIAPIHIWNCNTGEVASFITSFSFFMETSANPKAATDGLTFFLAPPDSPLRRAGGYFGLFEDTKDNDSSYQTVAVEFDTIGSPVNFDDPGFPHIGIDVNRVKSINAERWNKRYGLNNVANVEIIYEASSKTLTASLTYPSDQTSISVTSIVDLKEILPEWVSVGFSGGTYIGRQATHEVLNWYFTSNLINTNS
- glycan array binding signal (z-score) [1]: -0.101
- glycan array binding signal (z-score) [2]: -0.186
- glycan array binding signal (z-score) [3]: 4.65
- glycan array binding signal (z-score) [4]: 8.87
- glycan array binding signal (z-score) [5]: 5.04
- glycan array binding signal (z-score) [6]: 5.44
- glycan array binding signal (z-score) [7]: 4.28
- glycan array binding signal (z-score) [8]: 5.67
- glycan array binding signal (z-score) [9]: -0.035
- glycan array binding signal (z-score) [10]: -0.194
- glycan array binding signal (z-score) [11]: 4.67
- glycan array binding signal (z-score) [12]: 5.33
- glycan array binding signal (z-score) [13]: -0.199
- glycan array binding signal (z-score) [14]: -0.194
- glycan array binding signal (z-score) [15]: -0.022
- glycan array binding signal (z-score) [16]: 5.51
- glycan array binding signal (z-score) [17]: 5.58
- glycan array binding signal (z-score) [18]: 5.17
- glycan array binding signal (z-score) [19]: -0.103
- glycan array binding signal (z-score) [20]: -0.217
- glycan array binding signal (z-score) [21]: -0.163
- glycan array binding signal (z-score) [22]: 0.015
- glycan array binding signal (z-score) [23]: -0.168
- glycan array binding signal (z-score) [24]: -0.207
- glycan array binding signal (z-score) [25]: -0.139
- glycan array binding signal (z-score) [26]: -0.101
- glycan array binding signal (z-score) [27]: -0.16
- glycan array binding signal (z-score) [28]: -0.098
- glycan array binding signal (z-score) [29]: -0.409
- glycan array binding signal (z-score) [30]: -0.234
- glycan array binding signal (z-score) [31]: -0.155
- glycan array binding signal (z-score) [32]: -0.212
- glycan array binding signal (z-score) [33]: -0.098
- glycan array binding signal (z-score) [34]: -0.179
- glycan array binding signal (z-score) [35]: -0.21
- glycan array binding signal (z-score) [36]: -0.204
- glycan array binding signal (z-score) [37]: -0.195
- glycan array binding signal (z-score) [38]: -0.128
- glycan array binding signal (z-score) [39]: -0.266
- glycan array binding signal (z-score) [40]: -0.17
- glycan array binding signal (z-score) [41]: -0.222
- glycan array binding signal (z-score) [42]: -0.378
- glycan array binding signal (z-score) [43]: -0.191
- glycan array binding signal (z-score) [44]: -0.125
- glycan array binding signal (z-score) [45]: -0.274
- glycan array binding signal (z-score) [46]: -0.122
- glycan array binding signal (z-score) [47]: -0.209
- glycan array binding signal (z-score) [48]: -0.22
- glycan array binding signal (z-score) [49]: -0.243
- glycan array binding signal (z-score) [50]: -0.227
- glycan array binding signal (z-score) [51]: -0.216
- glycan array binding signal (z-score) [52]: -0.032
- glycan array binding signal (z-score) [53]: -0.148
- glycan array binding signal (z-score) [54]: -0.259
- glycan array binding signal (z-score) [55]: -0.244
- glycan array binding signal (z-score) [56]: -0.238
- glycan array binding signal (z-score) [57]: -0.1
